From PubChem BioAssay
The list is not random: actives were taken first. Their share in the collection is about 4.8%.
TGFb inhibitor – inhibitors of TGF-b signaling | 410,000 tested, 1.2% active | HepG2 CAGA-GFP TGF-b/SMAD3 reporter, GFP fluorescence, 18 h; TGF-beta stimulated, 500 pg/mL final | Potency, µM (top dose mostly 46.1 µM), for the others: at the top dose activity, negative = inhibition, most hits filed as inhibitors; note: potency is the fitted concentration of half-maximal effect; % is set by controls: 0 for no effect and ±100 for the full control effect; nearly all actives have a fitted effect of over 65% in size
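Inhibition was scored as loss of TGF-beta-induced (500 pg/mL final, 18 hours, 37 degrees C) GFP in HEPG2 cells carrying a CAGA-GFP reporter, in DMEM with 1% FBS. Well GFP was summed per cell; Activity was normalised to unstimulated and stimulated DMSO wells, then concentration-response fitting.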
ATXN2 expr inh – inhibitors of ATXN2 expression; AID 1745845; Potency, µM (highest dose often 57 µM), without a hit: at the top dose activity change, negative = inhibition, most hits filed as inhibitors; 360,000 tested, 0.72% active; HEK-293 ATXN2-luciferase reporter, luminescence, 24 h; note: potency is the fitted concentration of half-maximal effect; % is set by controls: 0 for no effect and ±100 for the full control effect; nearly all actives have a fitted effect of over 55% in size
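ATXN2-luciferase reporter cells (luciferase flanked by upstream and downstream ATXN2 gene portions) were treated 24 h at 37 °C with compounds at up to 57 uM. SteadyGlo luminescence gave expression; GF-AFC fluorescence gave viability.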
HepG2 viability – kills HepG2 cells in TGF-b inhibitor counter-screen; AID 588856; Potency, µM (series often up to 46.1 µM), without a hit: at the highest dose activity change, negative = cytotoxicity, actives largely listed as cytotoxic; 410,000 tested, 0.76% active; HepG2 CAGA-GFP viability, ATP luminescence, 18 h; note: potency is the fitted concentration of half-maximal effect
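HepG2 CAGA-GFP cells (1000/well, DMEM with 1% FBS) received compound, then TGF-beta at 500 pg/mL final, and were incubated 18 hours at 37 degrees C. Viability was read by CellTiter-Glo luminescence. Media-only wells were set as complete cell-killing and DMSO as no toxicity.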
S2 tox – reduces viability in counter-screen for ATXN expression inhibitors; S2 cells (HEK-293 line with an ATXN2-luciferase reporter) viability, CellTiter-Fluor protease fluorescence, 24 h; Potency, µM (titrated, usually from 56.7 µM), hits mostly cytotoxic; 400,000 tested, 0.49% active; AID 651635; note: potency is the fitted concentration of half-maximal effect; nearly all actives have a fitted effect of over 40% in size
DRD3 agonist – D3 dopamine receptor (human) agonism; D3R DiscoveRx beta-arrestin cells, luminescence, 90 min; 410,000 tested, 0.58% active; max activation, %; P35462; in the data active = max activation above about 30%; note: 0% is about no effect
Target sequence (P35462 whole entry, looked up): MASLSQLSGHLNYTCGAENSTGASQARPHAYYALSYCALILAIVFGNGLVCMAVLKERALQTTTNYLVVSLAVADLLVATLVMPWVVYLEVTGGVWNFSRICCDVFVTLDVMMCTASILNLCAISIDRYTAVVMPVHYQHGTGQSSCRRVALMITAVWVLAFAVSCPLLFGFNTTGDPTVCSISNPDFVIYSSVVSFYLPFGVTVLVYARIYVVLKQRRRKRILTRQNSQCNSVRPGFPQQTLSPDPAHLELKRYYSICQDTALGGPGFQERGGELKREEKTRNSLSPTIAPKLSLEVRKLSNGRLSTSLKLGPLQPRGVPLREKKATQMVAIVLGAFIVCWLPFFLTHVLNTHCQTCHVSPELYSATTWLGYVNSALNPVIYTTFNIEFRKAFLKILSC
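Agonist mode: compounds and dopamine controls were applied to plated cells for 90 min at 37 degrees C after an overnight attachment at 1500 cells/well. Luminescent read-out followed 30 - 60 minutes at room temperature with DiscoveRx detection reagent.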
DRD3 antagonist – blocks the human D3 dopamine receptor. D3R cells, DiscoveRx beta-arrestin luminescence, antagonist mode; stronger effect = lower value. P35462. AID 652054. max response, negative = inhibition, %. 360,000 tested, 2.5% active; in the data active = max response below about -50%; inconclusive = no clear call, values can overlap the other calls; note: % is set by controls: 0 for no effect and ±100 for the full control effect
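Cells plated overnight at 1500 cells/well, then exposed to library compounds with dopamine controls for 90 minutes at 37 degrees C. DiscoveRx reagent added for 30–60 minutes at room temperature; luminescence read, quantitative HTS format.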
Active calls of the source: *; i = inactive; ? = inconclusive; . = no result shown; [ ] = remark or other dose. Unless noted, calls come from the whole dose curve; as a rule, active = well fitted curve in the direction sought with a large enough effect; inconclusive = small, poorly fitted or top-dose-only effect, or another doubt; inactive = no such curve, though single readings can be large; an effect the other way counts as inactive or inconclusive.

SMILES	TGFb inhibitor	ATXN2 expr inh	HepG2 viability	S2 tox	DRD3 agonist	DRD3 antagonist
COc1ccccc1CNc1nc(NCc2cccs2)nc2ccsc12	11.2µM*	?	-34.5%	?	0.3	0.0
CC(CN1CCOCC1)OC(=O)c1ccc(Br)cc1 (configuration not stated)	?	-6.8%	-60.2%	?	-17.6	-67.3*
Cc1ccc(NC(=O)Cn2c(C)cc(C)c(C#N)c2=O)cc1F	-1.3%	.	-7.8%	.	-14.3	.
Cc1ccc(-c2nc(-c3cc4cc(Cl)ccc4oc3=O)sc2C)cc1	25.9%	.	4.3%	.	.	.
CCN(CC)CCNC(=O)c1cc([N+](=O)[O-])c(N(C)C)cc1OC	-1.6%	-11.6%	6.9%	i	-22.4	-92.7*
O=C(Nc1nnc(S(=O)(=O)N2CCc3ccccc32)s1)c1cccc(Cl)c1	7.94µM*	?	-46.4%	i	-11.2	.
Cc1ccccc1-n1c2nc(=O)n(C)c(=O)c-2cc2ccccc21	-9.7%	-10.9%	7.2%	.	-6.5	-6.1
O=C1c2cc([N+](=O)[O-])cc3cc([N+](=O)[O-])cc(c23)C(=O)N1c1ccccn1	5.62µM*	?	2.1%	?	-40.3	-76.4*
CC(=O)NC(c1ccccc1)c1cc(Cl)c2cccnc2c1O (configuration not stated)	?	7.94µM*	-17.1%	i	-11.4	?
CC(C)C[C@@H](CNCC(=O)[C@H](C)NC(=O)c1[nH]cnc1C(=O)N[C@@H](C)CN)NC(=O)c1nc[nH]c1C(=O)N[C@@H](CC(=O)O)C(=O)O	-3.1%	8.0%	12.6%	i	31.9*	-11.6
Cc1ccc(CSc2ccc3nnc(CCNS(=O)(=O)c4ccc(C)cc4)n3n2)cc1	?	.	-31.5%	.	5.9	.
CCc1ccc(C(=O)NC(C(=O)NCC2CCCO2)C(C)C)cc1 (configuration not stated)	-12.6%	-3.9%	-3.2%	i	-20.2	-87.8*
CCOc1cccc(CN2CCCC(C(=O)c3cc(Cl)ccc3OC)C2)c1O (configuration not stated)	-8.2%	-26.7%	-34.2%	i	-20.1	-106.5*
CCOc1ccc(CCNC(=O)Cn2c(-c3cccs3)cc3cc(F)ccc32)cc1OCC	?	22.4µM*	-62.4%	11.2µM*	10.9	.
O=C1c2ccccc2C(=O)N1CC1CO1 (configuration not stated)	0.0%	11.3%	0.8%	i	62.9*	-2.3
C[C@@H](CO)NC(=O)[C@H]1O[C@@H](n2ccc(=O)[nH]c2=O)[C@H](O)[C@@H]1O	-18.3%	-5.1%	-29.4%	i	7.9	9.2
CCN(CC)c1ccc(C(=C2C=CC(=[N+](CC)CC)C=C2)c2ccccc2)cc1	?	0.355µM*	1.78µM*	0.891µM*	-15.7	-104.5*
COc1ccc(NC(=O)CN2CCN(CC(=O)Nc3ccccc3Cl)CC2)c(OC)c1	-14.3%	-15.9%	4.5%	i	30.4*	26.6
CN(C)c1ccc(/C=C/c2ccnc3ccc(Br)cc23)cc1	20.2%	.	-27.7%	.	.	.
COc1ccc(Cl)c2sc(NC(=O)c3ccc(S(=O)(=O)N4CCOCC4)cc3)nc12	-5.2%	-22.1%	-19.7%	i	-8.7	.
Fc1ccccc1OCCCCN1CCCCC1	-1.7%	15.9%	-0.7%	i	-19.5	-81.2*
CC1=C(C(=O)Nc2ccc(Cl)cc2)C(C(C)C)n2nc(SCc3cccc(C)c3)nc2N1 (configuration not stated)	-4.0%	1.2%	0.0%	i	3.7	.
CCCC(=O)N1CCc2cc(OC)c(OC)cc2C1COc1ccc2c(C)cc(=O)oc2c1 (configuration not stated)	1.0%	-5.4%	-4.8%	?	3.2	.
CCN1CCN(c2ccc(S(=O)(=O)N3CCCCC3)cc2NC(=O)Cc2ccccc2)CC1	-22.7%	-4.6%	-53.8%	i	-6.8	-18.1
Cc1ccc(OCCn2nnc3sc4c(c3c2=O)CCC(C)C4)cc1 (configuration not stated)	-24.8%	9.8%	-4.7%	i	7.6	.
SMILES	TGFb inhibitor	ATXN2 expr inh	HepG2 viability	S2 tox	DRD3 agonist	DRD3 antagonist
C/C(CC(C)(C)C1CCCCC1)=N\NC(N)=S	6.31µM*	31.6µM*	11.2µM*	31.6µM*	-27.9	?
OC(CNCc1ccc(Cl)cc1)(c1ccccc1)c1ccc(F)cc1 (configuration not stated)	?	-14.8%	-39.8%	i	-10.9	-10.7
CCOC(=O)C(=CNc1ccc2c(c1)CCN2C(C)=O)C(=O)OCC	0.0%	-29.6%	43.0%	i	32.4*	126.0
O=C(CSc1nc2c([nH]c3ccccc32)c(=O)n1-c1ccccc1)NCC1CCCO1 (configuration not stated)	0.5%	-5.4%	-13.9%	i	-23.3	-84.4*
CC1Nc2ncnc(N3CCN(c4ccccc4)CC3)c2N(Cc2ccc(Br)cc2)C1=O (configuration not stated)	?	?	-19.2%	?	-78.9	-156.2*
C[C@H]1CN([C@@H](C)CO)C(=O)CCCn2nncc2CO[C@@H]1CN(C)Cc1ccc2c(c1)OCCO2	-7.2%	-9.0%	3.3%	i	-4.7	-24.0
CN(C)CC1CCC/C(=C\c2ccc(OC(=O)/C=C/c3ccc(Cl)c(Cl)c3)cc2)C1=O (configuration not stated)	-0.1%	-12.0%	-17.3%	?	2.7	-8.8
CCN(CC)CCn1nc2c3c(cccc3c1=O)-c1ccccc1-2	?	10µM*	-9.1%	?	-9.8	-13.7
COc1ccc(C(=O)C=Cc2ccc(OCc3ccccc3)c(OC)c2)cc1OC	15.2%	.	-1.3%	i	5.6	35.0
Cc1ccc(OCCCCn2cnc3ccccc32)c(C)c1	-2.5%	.	-28.9%	.	1.7	-57.0*
Cc1cccc(CNC(=O)c2c3n(c(C)cc2=O)-c2ccccc2SC(c2ccsc2)C3)n1 (configuration not stated)	.	.	.	i	.	.
O=C1CCN(CCc2ccccc2)CCN1[C@H](CSc1ccc(Br)cc1)Cc1ccccc1	?	-26.0%	-4.3%	?	-51.9	-56.9*
CC(C)(C)C(=O)NCCc1csc2nc(-c3ccc(F)cc3)nn12	-25.5%	-9.2%	-34.3%	?	16.0	.
COc1ccccc1CN1CCOc2ccc(C(C)(O)COc3ccccc3)cc2C1 (configuration not stated)	.	.	.	i	.	.
CCN(CC)CCNC(=O)c1nn(C)c2c1CS(=O)(=O)c1ccccc1-2	-16.9%	-2.8%	3.0%	i	-15.2	.
COc1ccccc1N1CCN(C2CCCN(C(=O)c3cccc(-c4ccco4)c3)C2)CC1 (configuration not stated)	10.8%	-22.0%	-10.8%	i	-12.9	-65.8*
CCOC(=O)Nc1ccc2c(c1)C(=NO)c1ccccc1-2	0.0%	18.6%	-23.0%	?	2.2	6.0
CCOc1ccc(N(CC)C(=O)Cn2cnc3sc(C)c(S(=O)(=O)N4CCN(c5ncccn5)CC4)c3c2=O)cc1	-10.4%	9.0%	-2.0%	i	1.6	.
O=C(Cc1csc(Nc2nc(=S)[nH]c3ccccc23)n1)NCCCN1CCN(c2ccccc2F)CC1	?	?	-58.4%	.	4.0	-69.2*
CCn1c(CSc2nc3ccccc3s2)n[nH]c1=S	?	-1.3%	8.8%	i	-1.4	-53.3*
